# From PubChem BioAssay
# Mtb hypoxia inh = reduces hypoxia-regulated biosensor signal in M. tuberculosis. M. tuberculosis hypoxia-regulated fluorescent reporter, fluorescence. fluorescence inhibition, % (no concentration beside the values). hit rate 0.1% among 300,000. AID 1159583; in the data active means fluorescence inhibition mostly above about 23%, no sharp cut-off; inactive means mostly below about 17%
# FadD28 FP inh = blocks FadD28 binding to the bisubstrate probe; hit rate 0.22% among 360,000; inhibition, % at 12.5 µM; fluorescence polarization; in the data active means inhibition above about 8.5%, passing the limit was not always enough; inconclusive means no clear call, values can overlap the other calls
# FBA Mtb inh = inhibitors of M. tuberculosis fructose-bisphosphate aldolase. P9WQA3. purified M. tuberculosis FBA, fluorescence read-out. inhibition, % at 1 µM. hit rate 2.3% among 360,000. AID 588726; in the data active means inhibition above about 27%;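 further: 0% = vehicle and 100% = reference inhibitor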
# Target sequence (P9WQA3 whole entry, looked up): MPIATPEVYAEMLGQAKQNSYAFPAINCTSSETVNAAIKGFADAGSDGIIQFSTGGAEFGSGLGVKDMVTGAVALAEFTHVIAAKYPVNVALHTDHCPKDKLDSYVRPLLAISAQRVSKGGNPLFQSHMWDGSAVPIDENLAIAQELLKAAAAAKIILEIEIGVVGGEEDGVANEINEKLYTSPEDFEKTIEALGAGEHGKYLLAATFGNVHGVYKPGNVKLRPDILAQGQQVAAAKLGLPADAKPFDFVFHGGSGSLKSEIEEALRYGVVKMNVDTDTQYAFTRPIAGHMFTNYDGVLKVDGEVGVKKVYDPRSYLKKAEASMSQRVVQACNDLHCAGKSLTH
# GDH-TPI inh = inhibits GDH-TPI coupling enzymes, artifact for Mtb FBA screen. AID 588335. GDH-TPI coupled enzyme counterscreen, NADH absorbance. inhibition, % at 4.8 µM. hit rate 1.2% among 360,000; in the data active means inhibition above about 30%;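 further: 0% = DMSO wells and 100% = wells lacking the enzyme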
# Rv3671c protease = inhibits the M. tuberculosis serine protease Rv3671c; P9WHR9; inhibition, % at 5.96 µM; hit rate 0.048% among 320,000; in the data active means inhibition above about 38%;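 further: extracellular domain of Rv3671c used as enzyme; 0% = enzyme with DMSO and 100% = no enzyme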
# UGM FP inh = Mtb UDP-galactopyranose mutase inhibition; purified UGM, fluorescence polarization probe displacement; hit rate 0.06% among 320,000; P9WIQ1; AID 504406; inhibition, % at 10 µM; in the data active means inhibition above about 10%, passing the limit was not always enough; inconclusive means no clear call, values can overlap the other calls
# An asterisk follows results filed as active; ? = inconclusive; . = no result shown; + = active, no number. Most compounds without a hit are left out; they make up all but 3.5% or so of the library.
SMILES,Mtb hypoxia inh,FadD28 FP inh,FBA Mtb inh,GDH-TPI inh,Rv3671c protease,UGM FP inh
N#CCCn1cc(C(=O)Nc2ccc([N+](=O)[O-])cc2)c(-c2ccccc2)n1,12,-5,-1,38*,-3,1
COc1ccc(C(=O)N2N=C(c3ccc(NS(C)(=O)=O)cc3)CC2c2cccs2)cc1 (configuration not stated),10,0,1,12,-21,4
CC(=O)c1ccc(N2CCN(C(=O)C3CCC3)CC2)cc1,4,0,0,45*,-5,-2
COc1ccc2oc(C(=O)Nc3nccs3)c(C)c2c1,3,-2,-1,11,-1,-1
NC(=S)N/N=C/c1ccc(-c2ccc(SC(F)F)cc2)o1,.,-1,9,45*,4,-4
COc1ccc(N2CCN(C(=O)C3CCCN(S(=O)(=O)c4c(C)noc4C)C3)CC2)cc1 (configuration not stated),8,-2,-4,7,6,-2
S=c1[nH]c(-c2ccccc2)cn1N=Cc1cccnc1,4,.,.,.,.,.
CC(=O)c1sc(NC(=O)COc2ccccc2)nc1C,18,0,-2,10,8,0
C(=N\Nc1ncnc2sc3c(c12)CCC3)/c1ccncc1,.,-3,-5,18,-14,4
COc1cc(/C=N\Nc2nc3ccccc3[nH]2)cc(OC)c1OC,.,1,2,36*,7,2
CCN(CC)c1ccc(C=NNC(=O)c2ccc3nc[nH]c3c2)cc1,1,.,.,.,.,.
Cc1cccc(NC(=O)CNC(=O)COC(=O)c2ccc(C(C)(C)C)cc2)c1C,-3,-1,4,6,-2,2
O=C(O)c1cc(NN=Nc2cccc([N+](=O)[O-])c2)cc([N+](=O)[O-])c1,4,5,-2,24,-10,-3
O=C(O)c1cccc(CN2C(=O)S/C(=C/c3cccc([N+](=O)[O-])c3)C2=O)c1,11,-2,1,44*,12,0
N#CCOC(=O)/C=C/c1ccc2c(c1)OCO2,-1,-2,13,38*,14,0
O=C(c1cc2c(s1)-c1ccccc1OC2)N1CCN(c2ccccn2)CC1,.,-3,17,14,-10,0
COc1ccc(-c2cc(=O)oc3cc(OCc4nn[nH]n4)ccc23)cc1,2,-5,2,36*,-2,-1
CCOC(=O)CC1(C)c2nc(NC(C)=O)sc2Cc2sc(NC(C)=O)nc21,.,1,161*,.,.,.
CCC(C)Sc1ccc(C2C3C(=O)N(C)C(=O)C3[C@]3(C(=O)OC)CCCCN23)cc1OC (some centres not stated),22,.,.,.,.,.
COc1ccc2[nH]c3c(Cl)ncnc3c2c1,-6,-2,2,6,-2,1
CNC(=S)NN=Cc1ccc(OCc2ccccc2)c(Br)c1,3,.,.,.,.,.
COc1cccc(-c2c(C(=O)NN=Cc3sccc3C)nnn2-c2nonc2N)c1,5,.,.,.,.,.
COc1ccc(/C=N/Nc2cc(C)nc3ccc(OC)cc23)c(OC)c1,.,4,144*,12,16,-2
Cc1cc(C)cc(C(=O)O/N=C(\N)c2ccc(Br)cc2)c1,5,1,0,-4,-7,2
COc1ccc(C2CC(=O)C=C(c3cc(Cl)ccc3OC)C2)cc1 (configuration not stated),4,.,.,.,.,.
SMILES,Mtb hypoxia inh,FadD28 FP inh,FBA Mtb inh,GDH-TPI inh,Rv3671c protease,UGM FP inh
COc1ccccc1OCc1nc(C#N)c(NCc2ccco2)o1,.,0,3,1,2,-5
O=C(CS(=O)(=O)Cc1ccccc1)Nc1ccc(S(=O)(=O)N2CCCCCC2)cc1,15,24*,-4,-6,-28,-1
COc1cc2c(cc1OC)CN(CC(=O)Nc1ccccc1SC)CC2,11,0,1,-1,6,-2
COCC(=O)N(C)[C@H]1C[C@H]2c3[nH]c4ccccc4c3CCN2C(=O)[C@H]1[C@H](C)O,.,-3,12,-3,.,.
O=C(N/N=C/c1c[nH]c2ccccc12)c1cc(Cl)ccc1O,.,16*,17,29,11,4
COC(=O)C1CC(c2ccccc2)C(C)C1(C)C (configuration not stated),-1,.,.,.,.,.
CC1CC(=O)NN=C1c1ccc(N(C)C)c([N+](=O)[O-])c1 (configuration not stated),1,-2,-5,37*,-2,1
Nc1nnnn1CC(=O)NN=Cc1ccccn1,0,.,.,.,.,.
O=C(N/N=C\c1c[nH]c2ccccc12)c1ccc(O)cc1,.,-3,0,32*,.,0
Nc1nnc(CC(=O)NN=Cc2cc([N+](=O)[O-])cc(Br)c2O)s1,2,.,.,.,.,.
Cc1cc(C)nc(NC(=O)/C=C/c2ccc3c(c2)OCO3)c1,.,2,13,40*,-8,-3
C[n+]1ccc(/C=C/c2ccccc2O)c2ccccc21,-3,-1,-18,-2,4,4
COc1ccccc1-c1cc(C(F)(F)F)nc(N2CCN(c3ccccc3)CC2)n1,-1,0,28*,-1,-1,2
CC(C)C(=O)c1ccc(O)c(O)c1,4,0,7,38*,5,1
Nc1ccc2nc3c(=O)n(CCc4ccccc4)c(=O)[nH]c3nc2c1,-3,-1,-11,5,-24,?
Cn1c(=O)[nH]c(=O)c2c1nc(Br)n2CC=NNC(N)=S,7,.,.,.,.,.
CCN(CC)Cc1c(O)ccc2c(=O)c(-c3ccc4c(c3)OCCO4)coc12,2,0,23,31*,5,-1
COc1ccc(-n2c(SCC(N)=O)nc3sc4c(c3c2=O)CCN(C)C4)cc1,-2,-2,35*,35*,8,-1
O=C(NN=Cc1cc2c(cc1Cl)OCO2)c1ccc2c(c1)OCCO2,-5,.,.,.,.,.
C=CCNc1nc(-c2ccc([N+](=O)[O-])cc2)cs1,12,0,3,16,6,-1
CC1(C)SC2C(NC(=O)C(N)c3ccccc3)C(=O)N2C1C(=O)OC1OC(=O)c2ccccc21 (configuration not stated),22,.,.,.,.,.
CN(C)S(=O)(=O)n1cnc(C2C3C(=O)OCC3C[C@]23N=CN(Cc2ccccc2)C3=O)c1 (some centres not stated),11,.,.,.,.,.
O=C(CSc1ccc(Cl)cc1)N1CCOCC1,.,15*,-11,-3,-5,2
COc1cc(/C=C2\SC(=S)N(CC(=O)O)C2=O)ccc1OS(=O)(=O)c1ccc(C)cc1,-1,9.7*,2,27,-4,-1
O=C(NN=C/C=C/c1ccccc1)c1cccc(Br)c1,5,.,.,.,.,.
SMILES,Mtb hypoxia inh,FadD28 FP inh,FBA Mtb inh,GDH-TPI inh,Rv3671c protease,UGM FP inh
COc1ccc(C=CC(=O)c2ccc(OC)c(OC)c2)cc1O,.,-3,3,40*,.,.
FC(F)(F)c1cc(-c2ccc(Cl)cc2)nc2ncnn12,.,-1,142*,18,0,-3
COc1cc(C=NNc2nc(N3CCCCC3)nc(N3CCCCC3)n2)ccc1OC(=O)c1ccco1,3,.,.,.,.,.
CC(=O)Nc1ccc(N/C=C/C(=O)C(C)(C)C)cc1,-1,-1,2,42*,1,-3
Cn1nccc1C(=O)NN=Cc1cccnc1,3,.,.,.,.,.
Cn1c(=O)c2cc(NC(=O)Cc3cccc4ccccc34)ccc2n1-c1ccccc1,.,-1,4,7,.,.
